In PubChem BioAssay (Tox21):
Results filed as inconclusive are left out. Activity calls are given as the source filed them. Unless noted, calls follow the shape of the dose curve; as a rule, active = well fitted curve in the direction sought with a large enough effect in the repeat runs; inconclusive = weak or mixed curves; inactive = no such curve, though single readings can be large; an effect the other way counts as inactive or inconclusive.

Legend:
[1] = qHTS assay to identify small molecule agonists of the peroxisome proliferator-activated receptor delta (PPARd) signaling pathway - cell viability counter screen (AID 743211); also: % is scaled to controls: 0 for no effect and ±100 for the full control effect; nearly all actives have a fitted effect of over 55% in size
In short: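 Counter screen for cytotoxicity run in parallel with the PPARd reporter screen. Beta-lactamase reporter HEK293H cells exposed to compounds 17 h; ATP-based CellTiter-Glo luminescence quantified viability.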

[2] = target: Peroxisome proliferator-activated receptor delta (Homo sapiens) (UniProt Q03181); assay: qHTS assay to identify small molecule agonists of the peroxisome proliferator-activated receptor delta (PPARd) signaling pathway (AID 743212; calls by dose curve; also: % is scaled to controls: 0 for no effect and ±100 for the full control effect)
In short: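 GeneBLAzer PPARd UAS-bla HEK293H cells (beta-lactamase reporter under UAS control), plated and rested 5 h at 37 C, then exposed to compounds in DMSO at 37 C; LiveBLAzer B/G FRET substrate added, 2 h room temperature, fluorescence read.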

[3] = qHTS assay to identify small molecule antagonists of the peroxisome proliferator-activated receptor delta (PPARd) signaling pathway - cell viability counter screen (AID 743213); also: % is scaled to controls: 0 for no effect and ±100 for the full control effect; nearly all actives have a fitted effect of over 50% in size
In short: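 Viability counter-screen, qHTS format: PPARd-bla HEK293H, L165041 300 nM final, 17 h compound exposure at 37 C, CellTiter-Glo luminescence after 30 min RT.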

[4] = target: Peroxisome proliferator-activated receptor delta (Homo sapiens) (UniProt Q03181); assay: qHTS assay to identify small molecule antagonists of the peroxisome proliferator-activated receptor delta (PPARd) signaling pathway (AID 743215; active = well fitted inhibition curve with a large enough effect in the signal ratio in the repeat runs, not every such curve was filed as active; the % refers to the signal ratio;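 also: cells stimulated with agonist L165041 at 300 nM final during compound exposure; series mostly up to about 62 µM; % is scaled to controls: 0 for no effect and ±100 for the full control effect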)
In short: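 With L165041 present at 300 nM final, compounds were incubated 17 h at 37 C on PPARd UAS-bla HEK293H cells. A FRET-based beta-lactamase substrate was then applied for 2 h at room temperature and fluorescence intensity recorded.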

[5] = target: Bile acid receptor (Homo sapiens) (UniProt Q96RI1); assay: qHTS assay to identify small molecule antagonists of the farnesoid-X-receptor (FXR) signaling pathway (AID 743217; active = well fitted inhibition curve with a large enough effect in the signal ratio in the repeat runs, not every such curve was filed as active; the % refers to the signal ratio; also: % is scaled to controls: 0 for no effect and ±100 for the full control effect)
In short: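 In this cell-based antagonist screen, inhibition of CDCA-driven (50 uM final) UAS-beta-lactamase expression in HEK 293T cells was measured by FRET fluorescence following 16 h compound exposure at 37 °C.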

[6] = qHTS assay to identify small molecule agonists of the farnesoid-X-receptor (FXR) signaling pathway - cell viability counter screen (AID 743218); also: % is scaled to controls: 0 for no effect and ±100 for the full control effect; nearly all actives have a fitted effect of over 45% in size
In short: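 After 16 h at 37 C with test compounds, FXR-bla HEK 293T cells were given LiveBLAzer B/G substrate for 2 h at RT and then CellTiter-Glo; luminescence was taken after 30 min.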

[7] = qHTS assay to identify small molecule antagonists of the farnesoid-X-receptor (FXR) signaling pathway - cell viability counter screen (AID 743221; active = well fitted cell-killing curve with a large enough effect in the repeat runs, not every such curve was filed as active; also: % is scaled to controls: 0 for no effect and ±100 for the full control effect; nearly all actives have a fitted effect of over 50% in size)
In short: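 Multiplexed counter screen: viability of FXR-bla HEK 293T cells under agonist stimulation by chenodeoxycholic acid (50 uM, final) and test compound for 16 h at 37 C, measured by CellTiter-Glo luminescence in the reporter wells.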

[8] = target: Vitamin D3 receptor (Homo sapiens) (UniProt P11473); assay: qHTS assay to identify small molecule agonists of the vitamin D receptor (VDR) signaling pathway (AID 743222; calls by dose curve; also: % is scaled to controls: 0 for no effect and ±100 for the full control effect)
In short: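 VDR-bla cells were seeded, left 4 h, treated with compounds in DMSO for 16 h, incubated 2 h at RT with B/G FRET substrate, and read for fluorescence.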

[9] = target: Vitamin D3 receptor (Homo sapiens) (UniProt P11473); assay: qHTS assay to identify small molecule antagonists of the vitamin D receptor (VDR) signaling pathway (AID 743223; active = well fitted inhibition curve with a large enough effect in the signal ratio in the repeat runs, not every such curve was filed as active; the % refers to the signal ratio; also: % is scaled to controls: 0 for no effect and ±100 for the full control effect)
In short: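 Cells carrying a VDR-driven beta-lactamase reporter (VDR-bla) were co-treated with compound and 3 nM final 1alpha,25-dihydroxyvitamin D3 for 16 h at 37C; reporter activity was measured as FRET substrate fluorescence after 2 h at room temperature.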

[10] = qHTS assay to identify small molecule agonists of the vitamin D receptor (VDR) signaling pathway - cell viability counter screen (AID 743224); also: series mostly up to about 63 µM; % is scaled to controls: 0 for no effect and ±100 for the full control effect; nearly all actives have a fitted effect of over 50% in size
In short: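 Here cell health was gauged by luminescent ATP detection (CellTiter-Glo, 30 min RT) in VDR-bla cells that had been incubated with test compounds for 16 h at 37C and 5% CO2.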

[11] = qHTS assay to identify small molecule antagonists of the vitamin D receptor (VDR) signaling pathway - cell viability counter screen (AID 743225); also: % is scaled to controls: 0 for no effect and ±100 for the full control effect; nearly all actives have a fitted effect of over 50% in size
In short: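 HEK293T VDR-bla; cpd + 1a,25-(OH)2D3 3 nM final, 16 h 37C/5% CO2; B/G FRET substrate 2 h RT; then CellTiter-Glo 30 min RT, luminescence.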

[12] = qHTS assay to identify small molecule agonists of the NFkB signaling pathway (AID 1159509; active = well fitted curve in the direction sought with a large enough effect in the signal ratio in the repeat runs, not every such curve was filed as active; the % refers to the signal ratio)
In short: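 After overnight attachment, reporter cells received test compounds, DMSO or positive controls and were incubated 5 hr at 37 C. FRET substrate was then added for 1.5 hr at room temperature before dual-emission fluorescence reading.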

[13] = target: Nuclear receptor ROR-gamma (Homo sapiens) (UniProt P51449); assay: qHTS assay to identify small molecule antagonists of the retinoid-related orphan receptor gamma (ROR-gamma) signaling pathway (AID 1159521)
In short: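 Cells were plated, rested 4 h at 37 C, exposed to compounds for 2 h, then given 1 uM final doxycycline hyclate to induce RORγ expression. After 16 h, ONE-Glo luminescence from the ROR response element reporter was measured.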

[14] = qHTS assay to identify small molecule agonists of the AP-1 signaling pathway - cell viability counter screen (AID 1159525; calls by dose curve; also: nearly all actives have a fitted effect of over 55% in size)
In short: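 ME-180 AP-1-bla, 2500 cells/well, Opti-MEM + 0.5% dialyzed FBS; overnight 37 °C; cpd 15-pt titration, 5 h 37 °C; CellTiter-Glo 30 min RT; luminescence read; normalised to TOAB and DMSO controls.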

[15] = qHTS assay to identify small molecule agonists of the AP-1 signaling pathway (AID 1159526; calls by dose curve; also: % is scaled to controls: 0 for no effect and ±100 for the full control effect)
[16] = qHTS assay to identify small molecule agonists of the endoplasmic reticulum stress response signaling pathway (AID 1159516; active = well fitted activation curve with a large enough effect in the signal ratio in the repeat runs, not every such curve was filed as active; the % refers to the signal ratio; also: % is scaled to controls: 0 for no effect and ±100 for the full control effect)
In short: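 Reporter HeLa cells (ESRE-beta-lactamase) underwent 5 hr compound incubation at 37 C and 5% CO2 in quantitative HTS format. Detection followed 2 hr of FRET substrate loading at room temperature.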

[17] = qHTS assay to identify small molecule agonists of the endoplasmic reticulum stress response signaling pathway - cell viability counter screen (AID 1159517; calls by dose curve)
In short: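 Luminescence readout: CellTiter-Glo, 30 min RT, same wells as the ESRE-bla reporter read. HeLa ESRE-bla, 1,500 cells/well, o/n 37 C; cpd 5 hr 37 C/5% CO2.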

[18] = qHTS assay to identify small molecule antagonists of the retinoid-related orphan receptor gamma (ROR-gamma) signaling pathway - cell viability counter screen (AID 1159520)
In short: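 Tet-on ROR gamma CHO cells (1,000/well) were plated 4 hr, given compounds in DMSO for 2 hr at 37 C, then induced with 1 uM final doxycycline for 16 hr. Viability was read as ATP by CellTiter-Glo luminescence after 30 min.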

[19] = target: Bile acid receptor (Homo sapiens) (UniProt Q96RI1); assay: qHTS assay to identify small molecule agonists of the farnesoid-X-receptor (FXR) signaling pathway (AID 743220; active = well fitted activation curve with a large enough effect in the signal ratio in the repeat runs, not every such curve was filed as active; the % refers to the signal ratio; also: % is scaled to controls: 0 for no effect and ±100 for the full control effect)
In short: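 Beta-lactamase reporter under UAS control in GeneBLAzer FXR HEK 293T cells (5000/well) measured with LiveBLAzer FRET substrate after 2 h at room temperature. Compound exposure lasted 16 h at 37C.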

Chain of Peroxisome proliferator-activated receptor delta (Homo sapiens) (Q03181 whole entry, looked up): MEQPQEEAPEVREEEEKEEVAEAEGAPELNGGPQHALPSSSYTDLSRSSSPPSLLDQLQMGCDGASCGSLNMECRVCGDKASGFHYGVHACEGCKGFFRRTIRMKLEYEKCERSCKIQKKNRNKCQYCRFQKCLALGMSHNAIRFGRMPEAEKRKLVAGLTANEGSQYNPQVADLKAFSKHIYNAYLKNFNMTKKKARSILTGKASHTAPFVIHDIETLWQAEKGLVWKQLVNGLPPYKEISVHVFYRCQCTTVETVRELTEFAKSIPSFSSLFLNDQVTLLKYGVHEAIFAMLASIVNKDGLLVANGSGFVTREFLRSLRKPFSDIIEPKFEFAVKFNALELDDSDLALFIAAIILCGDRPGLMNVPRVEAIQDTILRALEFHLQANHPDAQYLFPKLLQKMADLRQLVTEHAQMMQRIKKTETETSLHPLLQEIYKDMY
Chain of Vitamin D3 receptor (Homo sapiens) (P11473 whole entry, looked up): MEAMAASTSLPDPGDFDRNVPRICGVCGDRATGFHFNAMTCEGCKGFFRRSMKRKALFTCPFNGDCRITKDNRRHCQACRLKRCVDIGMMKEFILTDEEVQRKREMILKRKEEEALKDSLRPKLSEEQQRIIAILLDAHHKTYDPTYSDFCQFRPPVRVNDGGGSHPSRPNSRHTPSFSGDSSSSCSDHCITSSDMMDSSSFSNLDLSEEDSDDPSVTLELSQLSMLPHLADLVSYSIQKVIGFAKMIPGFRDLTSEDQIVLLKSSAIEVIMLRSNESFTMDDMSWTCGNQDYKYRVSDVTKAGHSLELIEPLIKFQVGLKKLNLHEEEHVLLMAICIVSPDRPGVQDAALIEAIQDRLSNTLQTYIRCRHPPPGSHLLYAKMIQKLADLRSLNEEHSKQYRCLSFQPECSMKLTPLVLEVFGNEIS
Chain of Bile acid receptor (Homo sapiens) (Q96RI1 whole entry, looked up): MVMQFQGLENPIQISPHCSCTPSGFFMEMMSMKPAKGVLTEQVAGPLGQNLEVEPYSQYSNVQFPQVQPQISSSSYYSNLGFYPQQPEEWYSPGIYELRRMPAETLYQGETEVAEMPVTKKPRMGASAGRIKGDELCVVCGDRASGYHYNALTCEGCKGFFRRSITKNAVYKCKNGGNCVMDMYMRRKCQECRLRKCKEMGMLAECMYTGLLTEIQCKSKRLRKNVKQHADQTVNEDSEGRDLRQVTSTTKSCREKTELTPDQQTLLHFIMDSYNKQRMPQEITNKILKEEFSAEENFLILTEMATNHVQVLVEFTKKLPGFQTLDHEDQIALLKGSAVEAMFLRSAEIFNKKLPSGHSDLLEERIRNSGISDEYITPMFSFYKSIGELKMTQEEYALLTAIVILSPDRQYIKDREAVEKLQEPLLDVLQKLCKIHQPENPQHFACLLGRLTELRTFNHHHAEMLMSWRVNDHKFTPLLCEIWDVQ

CCCCC(CC)CNC(=O)CC(C)OC(=O)CCC(=O)O (stereo unspecified)
inactive: outcome [1] | outcome [2] | outcome [3] | outcome [4] | outcome [5] | Potency [6] | outcome [7] | outcome [8] | outcome [9] | outcome [10] | outcome [11] | outcome [12] | outcome [13] | outcome [14] | outcome [15]

CN(C)CCCNCCC#N
inactive: outcome [1] | outcome [2] | outcome [3] | outcome [4] | Potency [6] | outcome [7] | outcome [8] | outcome [9] | outcome [10] | outcome [12] | outcome [16] | outcome [17] | outcome [18] | outcome [13] | outcome [14] | outcome [15]

Cc1nc2n(c(=O)c1CCN1CCC(C(=O)c3ccc(F)cc3)CC1)CCS2
inactive: outcome [2] | outcome [3] | outcome [4] | outcome [5] | Potency [6] | outcome [19] | outcome [7] | outcome [8] | outcome [9] | outcome [10] | outcome [11] | outcome [12] | outcome [16] | outcome [17] | outcome [18] | outcome [13] | outcome [15]

CN[C@@H]1[C@H](O)[C@H](NC)[C@H]2O[C@@]3(O)C(=O)C[C@@H](C)O[C@H]3O[C@@H]2[C@H]1O
inactive: outcome [1] | outcome [3] | outcome [5] | Potency [6] | outcome [7] | outcome [8] | outcome [9] | outcome [10] | outcome [11] | outcome [12] | outcome [16] | outcome [17] | outcome [18] | outcome [13] | outcome [14] | outcome [15]

CC1=CC[C@H](CC=O)C1(C)C
inactive: outcome [1] | outcome [2] | outcome [3] | outcome [4] | outcome [5] | Potency [6] | outcome [8] | outcome [9] | outcome [10] | outcome [11] | outcome [12] | outcome [16] | outcome [17] | outcome [18] | outcome [13] | outcome [14] | outcome [15]

CC(=O)/C=C/c1ccco1
inactive: outcome [1] | outcome [2] | outcome [3] | outcome [4] | outcome [5] | Potency [6] | outcome [19] | outcome [7] | outcome [8] | outcome [9] | outcome [10] | outcome [11] | outcome [12] | outcome [16] | outcome [17] | outcome [18] | outcome [13] | outcome [15]

O=CO
inactive: activity change, negative = cytotoxicity [1] 1.94% [at 5.95 µM] | viability change, negative = cytotoxic [3] 11.9% [at 6.26 µM] | activity change, negative = inhibition [5] -0.433% [at 5.95 µM] | viability change, negative = cytotoxic [6] 0.465% [at 5.95 µM] | activation [19] -0.16% [at 5.95 µM] | activity change, negative = cytotoxicity [7] -2.88% [at 5.95 µM] | activation [8] -1.04% [at 6.01 µM] | activity change, negative = inhibition [9] 3.44% [at 6.95 µM] | activity change, negative = cytotoxicity [10] -15.6% [at 5.95 µM] | viability change, negative = cytotoxic [11] 3.57% [at 6.95 µM] | activation [12] -0.32% [at 6.95 µM] | activation [16] -2.58% [at 6.95 µM] | activity change, negative = cytotoxicity [17] -1.24% [at 6.95 µM] | activity, negative = cytotoxicity [18] 0.77% [at 8.39 µM] | activity change, negative = inhibition [13] 22.1% [at 8.39 µM] | viability change, negative = cytotoxic [14] 1.49% [at 6.97 µM] | activation [15] 1.24% [at 6.97 µM]
